# Test results reported in the supplement of paper PMC3545927.
# This is one part of the list. The hit rate among all sequences tested is not known here.
# B1: FS-449 (peptide)
# chain: CAKIPRFRRIAGNASASA
# B2: FS-543 (peptide)
# chain: CAISPRQRRAAGNASASA
# B3: FS-272 (peptide)
# chain: CALRWRQRRAAGNASASA
# B4: FS-614 (peptide)
# chain: CALRPRFRREAGNASASA
# B5: FS-138 (peptide)
# chain: CAPRARCRRAAGNASASA
# B6: HC195 (peptide)
# chain: CARRPEGRTWAGNASASA
# B7: HC1045 (peptide)
# chain: CAISGIQYLAAGNASASA
# B8: HC1520 (peptide)
# chain: CAARAACRAAAGNASASA
# B9: HC1431 (peptide)
# chain: CASVWKDLLEAGNASASA
# B10: HC1135 (peptide)
# chain: CASSLTVTQLAGNASASA
# B11: HC1244 (peptide)
# chain: CADVAVLTSMAGNASASA
# B12: HC2490 (peptide)
# chain: CASVPCSAHLAGNASASA
# B13: HC1262 (peptide)
# chain: CAASQLSAPSAGNASASA
# B14: HC78 (peptide)
# chain: CATTPCNGSWAGNASASA
# B15: HC579 (peptide)
# chain: CARYISWCLWAGNASASA
# B16: HC2259 (peptide)
# chain: CAEVVTSTWPAGNASASA
# B17: FS-86 (peptide)
# chain: CARPQPQRRAAGNASASA
# B18: FS-1253 (peptide)
# chain: CAQRQRQRRAAGNASASA
# B19: FS-347 (peptide)
# chain: CALAQRQRRIAGNASASA
# B20: FS-2708 (peptide)
# chain: CARLKRRLVPAGNASASA
# B21: FS-3196 (peptide)
# chain: CARLKKKVKQAGNASASA
# B22: FS-2351 (peptide)
# chain: CARLKRRVKSAGNASASA
# B23: HC1994 (peptide)
# chain: CAKVCCSMSYAGNASASA
# B24: FS-2816 (peptide)
# chain: CARSRRGLFAAGNASASA
# B25: FS-2312 (peptide)
# chain: CARSRRGIFIAGNASASA
# B26: FS-2012 (peptide)
# chain: CARFDRQIFIAGNASASA
# B27: FS-1908 (peptide)
# chain: CARLRRGLAAAGNASASA
# B28: FS-3153 (peptide)
# chain: CAREKRGPSGAGNASASA
# B29: FU1 (peptide)
# chain: CAREKRGLFGAGNASASA
# B30: FS-2549 (peptide)
# chain: CAREKRGWTMAGNASASA
# B31: FS-1694 (peptide)
# chain: CAREKRFTFVAGNASASA
# B32: FS-2329 (peptide)
# chain: CAREKRFCTGAGNASASA
# B33: HC2072 (peptide)
# chain: CAVVCCSMEYAGNASASA
# B34: HC854 (peptide)
# chain: CAGGRHLIFCAGNASASA
# B35: HC949 (peptide)
# chain: CAKQSGENLPAGNASASA
# B36: HC1549 (peptide)
# chain: CAEYDLELITAGNASASA
# B37: FS-297 (peptide)
# chain: CASLKKIKRSAGNASASA
# B38: FS-1515 (peptide)
# chain: CACPNIIKRSAGNASASA
# B39: FS-1179 (peptide)
# chain: CAVRTRIKRSAGNASASA
# B40: FS-46 (peptide)
# chain: CAKSSRIKRSAGNASASA
# B41: HC706 (peptide)
# chain: CAASPKGPVIAGNASASA
# B42: HC766 (peptide)
# chain: CATDNSSPPVAGNASASA
# B43: FS-403 (peptide)
# chain: CAATSRTKRFAGNASASA
# B44: FS-781 (peptide)
# chain: CAGHFRLKRTAGNASASA
# B45: FS-576 (peptide)
# chain: CAYIRRTKRFAGNASASA
# B46: FS-1291 (peptide)
# chain: CATHRRTKRFAGNASASA
# B47: FS-330 (peptide)
# chain: CAGNRRLKRFAGNASASA
# B48: HC822 (peptide)
# chain: CAATSILGIGAGNASASA
# B49: FS-728 (peptide)
# chain: CATLKRTRKFAGNASASA
# Biological target: furin, P09958
# Assay: furin cleavage Z-score vs untreated control; higher = more cleavage, active = 3.5 or more, inactive = 1 or less, 8 variable residues between constant flanks
# Summary of the method: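 Cleavage by purified furin was measured on 8-mer peptides fused to a cDNA oligonucleotide and held on magnetic beads by their N-terminus. Reactions (0.01 ml, 1:10 enzyme:substrate) ran 7.5, 15 or 30 min in 50 mM HEPES pH 7.5 with CaCl2 and NaCl. Released DNA was adapter-tagged by PCR and sequenced, with read counts giving abundance. Log counts versus furin-free reactions were lowess-adjusted and scaled by median absolute deviation to give the cleavage Z-score.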
# Sequence of furin, P09958 (P09958 whole entry): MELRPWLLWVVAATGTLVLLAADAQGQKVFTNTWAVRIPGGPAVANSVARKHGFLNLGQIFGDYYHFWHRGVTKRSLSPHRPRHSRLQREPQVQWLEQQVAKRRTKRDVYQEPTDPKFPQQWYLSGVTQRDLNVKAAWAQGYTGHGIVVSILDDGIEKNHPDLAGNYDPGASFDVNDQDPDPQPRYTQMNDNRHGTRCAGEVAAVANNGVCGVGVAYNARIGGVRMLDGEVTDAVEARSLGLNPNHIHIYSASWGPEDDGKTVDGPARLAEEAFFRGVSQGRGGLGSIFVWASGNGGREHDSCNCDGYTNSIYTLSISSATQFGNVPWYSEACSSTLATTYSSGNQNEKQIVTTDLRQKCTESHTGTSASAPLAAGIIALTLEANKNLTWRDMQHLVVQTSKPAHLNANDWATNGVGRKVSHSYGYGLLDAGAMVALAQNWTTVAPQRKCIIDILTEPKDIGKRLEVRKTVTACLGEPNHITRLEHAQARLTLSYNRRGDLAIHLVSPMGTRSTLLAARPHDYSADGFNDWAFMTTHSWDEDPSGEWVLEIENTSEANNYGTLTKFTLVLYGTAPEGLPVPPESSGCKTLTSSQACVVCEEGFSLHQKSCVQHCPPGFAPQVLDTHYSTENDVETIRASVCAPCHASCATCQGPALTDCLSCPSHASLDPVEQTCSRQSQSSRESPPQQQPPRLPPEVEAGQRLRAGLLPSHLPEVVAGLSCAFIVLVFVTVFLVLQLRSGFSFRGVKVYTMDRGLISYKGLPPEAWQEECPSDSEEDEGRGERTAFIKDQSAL
Sequence,furin cleavage Z-score (7.5 min),furin cleavage Z-score (15 min),furin cleavage Z-score (30 min)
B1,0.2 (inactive),0.191 (inactive),2.93
B2,7.77 (active),6.99 (active),6.1 (active)
B3,3.83 (active),4.93 (active),3.79 (active)
B4,10 (active),8.78 (active),6.07 (active)
B5,8.91 (active),10.2 (active),7.25 (active)
B6,-0.89 (inactive),0.845 (inactive),-0.916 (inactive)
B7,-1.05 (inactive),0.557 (inactive),-1.83 (inactive)
B8,-1.54 (inactive),-0.427 (inactive),-0.259 (inactive)
B9,-0.463 (inactive),0.374 (inactive),-0.00259 (inactive)
B10,0.41 (inactive),-0.51 (inactive),-0.191 (inactive)
B11,0.796 (inactive),0.438 (inactive),-0.848 (inactive)
B12,0.673 (inactive),0.436 (inactive),1.54
B13,0.172 (inactive),0.594 (inactive),2.91
B14,-0.41 (inactive),0.152 (inactive),0.215 (inactive)
B15,-0.0545 (inactive),0.138 (inactive),0.846 (inactive)
B16,-1.41 (inactive),-0.126 (inactive),0.24 (inactive)
B17,2.58,5.58 (active),5.07 (active)
B18,8.09 (active),6.53 (active),6.09 (active)
B19,0.264 (inactive),-0.423 (inactive),0.578 (inactive)
B20,2.61,4.61 (active),5.01 (active)
B21,-1.36 (inactive),-0.919 (inactive),0.354 (inactive)
B22,4.89 (active),6 (active),4.82 (active)
B23,1.97,0.312 (inactive),0.855 (inactive)
B24,2.59,2.97,6.66 (active)
B25,1.57,2.13,4.7 (active)

Sequence,furin cleavage Z-score (7.5 min),furin cleavage Z-score (15 min),furin cleavage Z-score (30 min)
B26,-0.31 (inactive),-0.173 (inactive),-0.368 (inactive)
B27,0.841 (inactive),1.22,1.44
B28,0.65 (inactive),-0.112 (inactive),0.123 (inactive)
B29,0.425 (inactive),4.29 (active),0.496 (inactive)
B30,0.613 (inactive),1.51,2.06
B31,-0.942 (inactive),0.437 (inactive),3.16
B32,2.75,4.22 (active),4.58 (active)
B33,-2.66 (inactive),0.354 (inactive),1.04
B34,-0.514 (inactive),-0.469 (inactive),-1.05 (inactive)
B35,0.51 (inactive),-0.215 (inactive),-0.135 (inactive)
B36,-0.697 (inactive),-1.21 (inactive),-2.02 (inactive)
B37,7.52 (active),5.89 (active),5.86 (active)
B38,2.47,0.593 (inactive),1.43
B39,12.5 (active),13.6 (active),9.29 (active)
B40,11.3 (active),10.3 (active),8.65 (active)
B41,0.401 (inactive),-0.666 (inactive),-0.477 (inactive)
B42,0.776 (inactive),0.102 (inactive),-1.25 (inactive)
B43,8.04 (active),8.57 (active),8.59 (active)
B44,7.47 (active),7.94 (active),7.12 (active)
B45,1.05,1.14,0.61 (inactive)
B46,4.37 (active),4.6 (active),3.54 (active)
B47,8.6 (active),8.74 (active),8.35 (active)
B48,-1.81 (inactive),-0.57 (inactive),0.323 (inactive)
B49,0.831 (inactive),2.85,1.42
